# Source: PubChem BioAssay
# Calls of active or inactive are those of the source.
# Legend:
# [1] = A549 cell viability effects, profiling panel, calcein-AM fluorescence, 48 h, basal (AID 1162); conditions: higher = more signal
# [2] = adipocyte viability effects, profiling panel, cell-based, 3T3-L1 adipocytes, calcein-AM fluorescence, 48 h, basal (AID 1163); conditions: 3T3-L1 adipocytes viability, higher = more signal
# [3] = HepG2 cell viability effects, profiling panel, calcein-AM fluorescence, 48 h, basal (AID 1164); conditions: higher = more signal
# [4] = MM1S cell viability effects, profiling panel, calcein-AM fluorescence, 48 h, basal (AID 1165); conditions: higher = more signal;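 further: viability of MM1S multiple myeloma cells under basal unstimulated conditions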
# [5] = basal RPMI8226 viability, no added stimulus, profiling panel, cell-based, calcein-AM fluorescence, 48 h, PK04 Diversity Set (AID 1166); conditions: RPMI8226 myeloma viability, higher = more signal;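 further: cells grown under basal conditions without added stimulus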
# [6] = basal HepG2 mitochondrial membrane potential changes, profiling panel, cell-based, JC-1 fluorescence, 24 h, 100 nL compound (AID 1167); conditions: higher = more signal
# [7] = basal 3T3-L1 adipocyte mitochondrial potential changes, profiling panel, cell-based, JC-1 fluorescence, 3T3-L1 adipocytes, 24 h, 100 nL compound (AID 1168); conditions: JC-1 mitochondrial fluorescence, higher = more signal, called active from +8 up or from −8 down
# [8] = basal RPMI8226 mitochondrial membrane potential changes, profiling panel, cell-based, JC-1 fluorescence, 24 h, 100 nL compound (AID 1169); conditions: RPMI8226 myeloma, JC-1 mitochondrial potential fluorescence, higher = more signal
# [9] = basal MM1S mitochondrial membrane potential changes, profiling panel, cell-based, JC-1 fluorescence, 24 h, 100 nL compound (AID 1170); conditions: higher = more signal
# [10] = A549 lung cancer cell viability effects, profiling panel, resazurin fluorescence, 24 h, PK04 Diversity Set (AID 1171); conditions: higher = more signal, called active from +8 up or from −8 down
# Further: test concentration not given here.
Structure (SMILES),z-score [1],z-score [2],z-score [3],z-score [4],z-score [5],z-score [6],z-score [7],z-score [8],z-score [9],z-score [10]
COc1ccc(CCNC(=O)[C@@H]2c3ccccc3C(=O)N(Cc3ccccc3)[C@H]2c2ccc(CO)cc2)cc1,2.96,1.29,2.44,-0.913,1.02,2.56,1.26 (inactive),-0.192,-0.502,0.577 (inactive)
COCCOC(=O)N1C(=O)[C@@]2(c3cc(C#CC4(O)CCCCCC4)ccc31)[C@H](C(=O)NC[C@H](O)c1ccccc1)[C@H]1C(=O)O[C@H](c3ccccc3)[C@H](c3ccccc3)N1[C@@H]2c1ccc(OCCO)cc1,-0.248,0.504,-0.466,-1.16,-1.91,-1.64,1 (inactive),-1.01,-1.19,0.365 (inactive)
O=C1c2ccccc2[C@](Cc2ccccc2I)(C(=O)NC2CC2)[C@H](c2ccc(CO)cc2)N1Cc1ccccc1Cl,-0.138,-0.103,-0.0887,-1.39,-0.715,0.833,-0.469 (inactive),-0.332,-0.664,0.623 (inactive)
COC(=O)[C@]1(Cc2ccccc2N=[N+]=[N-])N=C(c2ccc(OCCCO)cc2)O[C@@H]1c1ccccc1,-3.71,0.561,-5.71,-3.66,-4.01,-2.54,0.911 (inactive),-1.01,-2.86,-5.19 (inactive)
NC(=O)[C@@H]1[C@H]2C(=O)O[C@H](c3ccccc3)[C@H](c3ccccc3)N2[C@H](c2ccccc2OCCO)[C@@]12C(=O)Nc1ccc(C#CCCO)cc12,0.888,1.27,0.133,0.448,-3.68,-0.945,0.783 (inactive),-1.11,0.068,0.461 (inactive)
CC(C)[Si](C#C[Si](C(C)C)(C(C)C)C(C)C)(O[C@H](C)c1cn(Cc2cccc(Cl)c2)nn1)C(C)C,1.85,-0.667,1.12,0.673,0.133,1.37,0.159 (inactive),-0.0288,0.238,1.15 (inactive)
CC(C)CN1C(=O)[C@@]2(Cc3ccccc31)c1ccccc1C(=O)N(Cc1ccccc1)[C@H]2c1ccc(CO)cc1,-0.225,-0.0208,-0.134,-0.688,-0.152,-0.529,-0.224 (inactive),0.0482,1.07,-0.252 (inactive)
CC(C)N1C(=O)c2ccccc2[C@](C)(C(=O)O)[C@@H]1c1ccc(CO)cc1,-0.786,0.0073,-0.876,0.0364,0.0868,0.0703,0.597 (inactive),0.663,-0.188,0.069 (inactive)
CC(C)C[C@H]1NC(=O)[C@H](C)NC(=O)[C@@]23C(=O)N[C@@H](Cc4ccccc4)C2[C@H](C)[C@@]2(C)O[C@H]2C3/C=C/C/C=C\CNC1=O (stereo not given in full),-0.0541,0.392,-0.17,-0.36,-0.659,-0.482,-0.752 (inactive),-0.0616,1.34,-0.271 (inactive)
COc1ccc([Si](C)(C)[C@@H]2[C@@H](CCO)O[C@]3(C(=O)N(Cc4ccccc4)c4ccc(N5CCCCC5=O)cc43)[C@H]2C)cc1,-0.887,2.07,-1.02,-1.58,-4.08,0.311,-0.258 (inactive),-0.776,-0.786,-1.88 (inactive)
O=C1O[C@@H](c2ccccc2)[C@@H](c2ccccc2)N2[C@@H](c3ccc(O)cc3)[C@]3(C(=O)Nc4ccc(C#CC5=CCCCC5)cc43)[C@@H](C(=O)Nc3nc4ccccc4s3)[C@H]12,0.583,-0.0897,1.46,-0.575,-1.81,-2.6,0.03 (inactive),-0.745,-1.02,-0.361 (inactive)
C=CC[C@]1(C(=O)N2CCOCC2)N=C(c2ccc(OCCCO)cc2)O[C@H]1c1ccccc1CN=[N+]=[N-],0.762,0.399,1.65,-0.0728,-1.62,1.48,0.114 (inactive),-0.977,-0.508,-0.119 (inactive)
N#Cc1ccc(NN2C(C(O)c3ccco3)C=CC3C(=O)N(c4ccccc4)C(=O)C32)cc1 (stereo not given),-0.121,-0.908,1.26,-0.372,-0.197,-0.764,-0.829 (inactive),0.45,0.121,-0.2 (inactive)
CCOC(=O)C1=CC[C@@H](c2ccc(N(CC)CC)cc2)N(S(=O)(=O)c2ccc(C)cc2)[C@H]1c1ccc([N+](=O)[O-])cc1,-0.112,-1.19,0.203,-0.0595,-0.173,4.25,-0.114 (inactive),-0.673,-0.609,0.325 (inactive)
C[N+](C)(C)CCCC[C@@H]1NC(=O)[C@H]2C[C@@H](C(=O)NCCCCCCN)[C@@H](c3cccc(OCCO)c3)N2C1=O,-0.535,0.875,-0.997,0.179,1.07,-1.01,-0.547 (inactive),-0.0252,-0.154,-0.871 (inactive)
